Among all 5,500 compounds or so, about 2,000 (36%) were called active. Not shown: some 18% with an inconclusive outcome. The list shows a part of the results. Values without a mark were called inactive. No stated cut-off is given here; in the data, active means normalized growth mostly below about 0.91 (no sharp cut-off); inconclusive means no clear call, values can overlap the other calls; inactive means mostly above about 0.92.
Assay: chemical genetic growth profiling, strain panel (AID 1159580);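 further: tested at 20 µM; growth read once vehicle control cultures reached saturation at 30 °C; 1 = growth at the plate median or of vehicle wells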
Settings: S. cerevisiae deletion strains, growth OD
[1] = locus YHR030C, strain SLT2, stronger effect = lower value
[2] = locus YHR079C, strain IRE1, stronger effect = lower value
[3] = locus YJL095W, strain BCK1, stronger effect = lower value
[4] = locus YJR066W, strain TOR1, stronger effect = lower value
[5] = locus YLR113W, strain HOG1, stronger effect = lower value
[6] = locus YNL183C, strain NPR1, stronger effect = lower value
[7] = locus YOR231W, strain MKK1, stronger effect = lower value
[8] = locus YPL256C, strain CLN2, stronger effect = lower value
[9] = locus YAL040C, strain CLN3, stronger effect = lower value
[10] = locus YCL061C, strain MRC1 (second series), stronger effect = lower value
[11] = locus YDR363W, strain ESC2, stronger effect = lower value
[12] = locus YER002W, strain NOP16, stronger effect = lower value
[13] = locus YGR078C, strain PAC10, stronger effect = lower value
[14] = locus YGR229C, strain SMI1, stronger effect = lower value
[15] = locus YMR263W, strain SAP30, stronger effect = lower value
[16] = locus YNL153C, strain GIM3, stronger effect = lower value
[17] = locus YNL175C, strain NOP13, stronger effect = lower value
[18] = locus YNL197C, strain WHI3, stronger effect = lower value
[19] = locus YNL224C, strain SQS1, stronger effect = lower value
[20] = locus YNL322C, strain KRE1, stronger effect = lower value
[21] = locus YOR083W, strain WHI5 (second series), stronger effect = lower value
[22] = locus YPL241C, strain CIN2, stronger effect = lower value
[23] = locus YDR150W, strain NUM1, stronger effect = lower value
[24] = locus YJR075W, strain HOC1, stronger effect = lower value
[25] = locus YNL128W, strain TEP1, stronger effect = lower value
[26] = locus YPL055C, strain LGE1, stronger effect = lower value
[27] = locus YMR307W, strain GAS1, stronger effect = lower value

SMILES: COC(=O)C(OC(C)=O)[C@H]1C(C)(C)C(OC(C)=O)[C@@H]2CC3=C4CC(=O)O[C@@H](c5ccoc5)[C@]4(C)CCC3[C@@]1(C)C2=O (stereo not given in full)
- normalized growth [1]: 0.961
- normalized growth [2]: 0.967
- normalized growth [3]: 0.979
- normalized growth [4]: 0.917
- normalized growth [5]: 0.99
- normalized growth [6]: 0.932
- normalized growth [7]: 0.989
- normalized growth [8]: 0.951

SMILES: CCC(NC(C)C)C(O)c1ccc(O)c(O)c1 (stereo not given)
- normalized growth [9]: 1
- normalized growth [10]: 0.992
- normalized growth [11]: 1.02
- normalized growth [12]: 1.01
- normalized growth [13]: 1.02
- normalized growth [14]: 0.976
- normalized growth [1]: 1.01
- normalized growth [2]: 0.97
- normalized growth [3]: 0.982
- normalized growth [4]: 0.954
- normalized growth [5]: 0.99
- normalized growth [15]: 1.02
- normalized growth [16]: 1
- normalized growth [17]: 1.02
- normalized growth [6]: 0.923
- normalized growth [18]: 1.02
- normalized growth [19]: 1.01
- normalized growth [20]: 0.992
- normalized growth [21]: 1.03
- normalized growth [7]: 0.982
- normalized growth [22]: 0.991
- normalized growth [8]: 0.96

SMILES: CN(N=O)c1cc(O)ccc1O
- normalized growth [9]: 0.98
- normalized growth [10]: 0.99
- normalized growth [23]: 1
- normalized growth [11]: 0.975
- normalized growth [12]: 1
- normalized growth [13]: 0.988
- normalized growth [24]: 0.989
- normalized growth [25]: 0.993
- normalized growth [16]: 1.02
- normalized growth [17]: 0.983
- normalized growth [18]: 1.01
- normalized growth [19]: 0.991
- normalized growth [21]: 0.991
- normalized growth [26]: 0.972
- normalized growth [22]: 0.987

SMILES: CN(N=O)c1ccc(O)c(O)c1
- normalized growth (locus YAL013W, strain DEP1, stronger effect = lower value): 0.957
- normalized growth [9]: 0.997
- normalized growth [10]: 0.946
- normalized growth [23]: 0.934 (active)
- normalized growth [11]: 0.928
- normalized growth [12]: 0.974
- normalized growth [13]: 0.972
- normalized growth [24]: 0.93
- normalized growth [15]: 0.998
- normalized growth [17]: 0.976
- normalized growth [18]: 0.964
- normalized growth [19]: 0.994
- normalized growth [21]: 0.98
- normalized growth [26]: 0.993

SMILES: CC(C)C[C@H](NC(=O)[C@H](O)[C@H](N)Cc1ccccc1)C(=O)O
- normalized growth [9]: 0.978
- normalized growth [10]: 1
- normalized growth [11]: 1.03
- normalized growth [12]: 1.03
- normalized growth [14]: 1
- normalized growth [15]: 0.994
- normalized growth [27]: 0.986
- normalized growth [25]: 0.981
- normalized growth [16]: 0.986
- normalized growth [17]: 0.999
- normalized growth [18]: 1
- normalized growth [19]: 0.99
- normalized growth [21]: 1.03

SMILES: CC(C)CC(NC(=O)C(Cc1ccccc1)NC(=O)CNC(=O)CNC(=O)C(N)Cc1ccc(O)cc1)C(=O)O (stereo not given)
- normalized growth (locus YBR021W, strain FUR4, stronger effect = lower value): 0.858
- normalized growth (locus YBR229C, strain ROT2, stronger effect = lower value): 0.95
- normalized growth (locus YCL029C, strain bik1, stronger effect = lower value): 0.979
- normalized growth (locus YDL035C, strain GPR1, stronger effect = lower value): 0.956
- normalized growth (locus YDL074C, strain BRE1, stronger effect = lower value): 1.01
- normalized growth (locus YDL101C, strain DUN1, stronger effect = lower value): 1.02
- normalized growth (locus YDL185W, strain tfp1, stronger effect = lower value): 0.973
- normalized growth (locus YDL192W, strain arf1, stronger effect = lower value): 0.995
- normalized growth (locus YDR101C, strain arx1, stronger effect = lower value): 0.976
- normalized growth [23]: 0.989
- normalized growth (locus YDR162C, strain NBP2, stronger effect = lower value): 0.951
- normalized growth (locus YDR318W, strain mcm21, stronger effect = lower value): 0.991
- normalized growth (locus YDR388W, stronger effect = lower value): 0.978
- normalized growth (locus YDR502C, strain sam2, stronger effect = lower value): 1.01
- normalized growth (locus YEL061C, strain CIN8, stronger effect = lower value): 0.987
- normalized growth (locus YER110C, stronger effect = lower value): 0.988
- normalized growth (locus YER155C, strain BEM2, stronger effect = lower value): 1.01
- normalized growth (locus YER167W, strain BCK2, stronger effect = lower value): 0.989
- normalized growth (locus YGL078C, strain dbp3, stronger effect = lower value): 0.999
- normalized growth (locus YGL086W, strain mad1, stronger effect = lower value): 1
- normalized growth (locus YGL248W, strain PDE1, stronger effect = lower value): 1
- normalized growth (locus YGR135W, strain pre9, stronger effect = lower value): 0.96
- normalized growth [14]: 0.963
- normalized growth (locus YGR252W, strain gcn5, stronger effect = lower value): 1.07
- normalized growth [1]: 0.984
- normalized growth (locus YHR079C, strain IRE1 (second series), stronger effect = lower value): 0.996
- normalized growth (locus YHR094C, strain hxt1, stronger effect = lower value): 0.982
- normalized growth (locus YHR129C, strain ARP1, stronger effect = lower value): 0.998
- normalized growth (locus YHR200W, strain rpn10, stronger effect = lower value): 0.994
- normalized growth (locus YIL066C, strain RNR3, stronger effect = lower value): 0.948
- normalized growth (locus YIL073C, strain SPO22, stronger effect = lower value): 1.28
- normalized growth (locus YIL125W, strain kgd1, stronger effect = lower value): 0.993
- normalized growth (locus YIR030C, strain dcg1, stronger effect = lower value): 1
- normalized growth [3]: 1.06
- normalized growth (locus YJL134W, strain LCB3, stronger effect = lower value): 0.987
- normalized growth (locus YJL168C, strain set2, stronger effect = lower value): 1.01
- normalized growth (locus YJL187C, strain SWE1 (second series), stronger effect = lower value): 1.03
- normalized growth (locus YJR043C, strain POL32, stronger effect = lower value): 0.976
- normalized growth (locus YKL009W, strain mrt4, stronger effect = lower value): 1.01
- normalized growth (locus YKL068W, stronger effect = lower value): 0.989
- normalized growth (locus YKL085W, strain MDH1 (second series), stronger effect = lower value): 0.99
- normalized growth (locus YKL085W, strain MDH1, stronger effect = lower value): 0.99
- normalized growth (locus YKL190W, strain CNB1, stronger effect = lower value): 1
- normalized growth (locus YKR001C, strain vps1, stronger effect = lower value): 1.01
- normalized growth (locus YLR039C, strain RIC1, stronger effect = lower value): 1.38 [resistant] (active)
- normalized growth (locus YLR058C, strain SHM2, stronger effect = lower value): 0.981
- normalized growth (locus YLR102C, strain apc9, stronger effect = lower value): 0.994
- normalized growth (locus YLR262C, strain YPT6, stronger effect = lower value): 1.46 [resistant] (active)
- normalized growth (locus YLR268W, strain sec22, stronger effect = lower value): 1.01
- normalized growth (locus YLR330W, strain CHS5, stronger effect = lower value): 0.986
- normalized growth (locus YLR342W, strain FKS1 (second series), stronger effect = lower value): 0.889
- normalized growth (locus YLR371W, strain rom2, stronger effect = lower value): 0.988
- normalized growth (locus YLR418C, strain cdc73, stronger effect = lower value): 1
- normalized growth (locus YML016C, strain PPZ1, stronger effect = lower value): 0.975
- normalized growth (locus YML032C, strain rad52, stronger effect = lower value): 0.97
- normalized growth (locus YML124C, strain tub3, stronger effect = lower value): 0.998
- normalized growth (locus YMR078C, strain ctf18, stronger effect = lower value): 0.986
- normalized growth (locus YMR223W, strain ubp8, stronger effect = lower value): 0.988
- normalized growth [27]: 1.01
- normalized growth (locus YNL067W, strain RPL9B, stronger effect = lower value): 1.05
- normalized growth [25]: 0.969
- normalized growth (locus YNL233W, strain BNI4, stronger effect = lower value): 1.04
- normalized growth (locus YNL250W, strain rad50, stronger effect = lower value): 0.981
- normalized growth (locus YNL271C, strain bni1, stronger effect = lower value): 0.988
- normalized growth (locus YNL298W, strain CLA4, stronger effect = lower value): 0.979
- normalized growth (locus YNL307C, strain MCK1, stronger effect = lower value): 0.987
- normalized growth [20]: 0.997
- normalized growth (locus YNR052C, strain pop2, stronger effect = lower value): 0.981
- normalized growth (locus YOL012C, strain htz1): 0.972
- normalized growth (locus YOL147C, strain pex11, stronger effect = lower value): 0.993
- normalized growth (locus YOR061W, strain CKA2, stronger effect = lower value): 0.961
- normalized growth (locus YOR069W, strain VPS5, stronger effect = lower value): 0.99
- normalized growth (locus YOR136W, strain idh2, stronger effect = lower value): 1.02
- normalized growth (locus YOR144C, strain elg1, stronger effect = lower value): 0.995
- normalized growth (locus YOR184W, strain ser1, stronger effect = lower value): 0.996
- normalized growth (locus YOR316C, strain cot1, stronger effect = lower value): 0.989
- normalized growth [26]: 0.988
- normalized growth [22]: 0.985
- normalized growth (locus YPR119W, strain clb2, stronger effect = lower value): 0.992
- normalized growth (locus YPR141C, strain kar3, stronger effect = lower value): 0.991
- normalized growth (locus YPR163C, strain tif3, stronger effect = lower value): 0.979
- normalized growth (locus YPR167C, strain met16, stronger effect = lower value): 0.997
- normalized growth (strain wtn01, stronger effect = lower value): 0.987
